High-throughput results (PubChem)
In the library only some 2.9% were active in any assay of this set; here they are far more common.
Myeloid diff MLP – promotes myeloid progenitor differentiation | ER-HoxA9 myeloid progenitors, lysozyme-GFP differentiation, flow cytometry | calls only at 10 µM | 360,000 tested, 1% active;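 active means normalized GFP-positive differentiation at or above the plate's own cutoff, the solvent-only control mean plus 3 SD; inconclusive means no clear call, values can overlap the other calls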;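 further: cells exposed to compound for four days before flow analysis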
sPLA2-III inh – Inhibits HGIII-sPLA2 liposome hydrolysis, primary screen. Q9NZ20. QFRET BODIPY PC-A2 liposome hydrolysis, fluorescence. inhibition, % at 12.2 µM. 370,000 tested, 0.56% active. AID 743126;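 active means inhibition above mean plus 3 SD of compounds lying within the high and low control bounds, cut at about 19% in these data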
DAGLB inh – diacylglycerol lipase beta (human) inhibition. Q8NCG7. HEK293T DAGLB membrane lysate, EnzChek fluorogenic substrate. inhibition, % at 5.17 µM. 340,000 tested, 0.059% active; in the data active means inhibition above about 34%
Rtt109 HAT inh – blocks Candida albicans Rtt109/Vps75 acetyltransferase activity; AID 540336; inhibition, % at 34.9 µM; purified Rtt109/Vps75, ThioGlo CoA-SH fluorescence, 4 h; 330,000 tested, 0.16% active;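 active means inhibition of at least 50% in every replicate; inconclusive means best replicate reaches 50% inhibition but some replicates fall short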
ABHD5-PLIN5 inh – blocks binding of human ABHD5 to perilipin-5 | Q00G26+Q8WTS1 | Split G. princeps luciferase complementation, luminescence, 4 h | inhibition, % at 4 µM | 360,000 tested, 0.78% active | AID 602281;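 active means inhibition above the mean inhibition across every tested compound plus 3 SD, cut at about 22% in these data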
Target sequence (Q00G26 whole entry, looked up): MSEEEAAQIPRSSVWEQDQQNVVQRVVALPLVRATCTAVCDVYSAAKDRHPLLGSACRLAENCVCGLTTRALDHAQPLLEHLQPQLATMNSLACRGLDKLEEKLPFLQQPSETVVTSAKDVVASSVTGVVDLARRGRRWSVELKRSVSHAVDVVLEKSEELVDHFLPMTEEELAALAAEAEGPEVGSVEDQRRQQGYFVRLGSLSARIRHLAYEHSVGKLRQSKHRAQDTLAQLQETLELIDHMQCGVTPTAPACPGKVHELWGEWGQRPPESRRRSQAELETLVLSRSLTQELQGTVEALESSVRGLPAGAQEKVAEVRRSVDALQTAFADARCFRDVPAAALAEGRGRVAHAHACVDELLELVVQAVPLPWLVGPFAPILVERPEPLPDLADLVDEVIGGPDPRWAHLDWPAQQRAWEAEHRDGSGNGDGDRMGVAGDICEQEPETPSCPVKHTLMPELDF
Target sequence (Q8WTS1 whole entry, looked up): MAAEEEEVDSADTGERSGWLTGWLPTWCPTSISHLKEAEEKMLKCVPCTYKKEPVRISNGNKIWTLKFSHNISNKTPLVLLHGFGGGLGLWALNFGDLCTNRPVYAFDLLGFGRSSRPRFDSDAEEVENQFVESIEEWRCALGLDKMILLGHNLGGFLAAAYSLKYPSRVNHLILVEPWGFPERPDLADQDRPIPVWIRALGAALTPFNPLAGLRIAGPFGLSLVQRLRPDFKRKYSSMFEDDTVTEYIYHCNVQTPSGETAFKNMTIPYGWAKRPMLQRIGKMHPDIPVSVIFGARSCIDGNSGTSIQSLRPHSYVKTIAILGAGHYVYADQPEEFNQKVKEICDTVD
H9c2 protect – modulators protecting cardiomyocytes from myocardial damage; H9c2 cardiomyocytes, H2O2 injury protection, ATPLite, 2 h; protection from H2O2 cell death, % at 20 µM; 360,000 tested, 0.63% active;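 active means compounds giving at least 50% protection of heart cells from peroxide-induced death in the single-dose screen, raw or plate-pattern-corrected value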
ABHD5-PLIN5 conf – confirmation of human ABHD5-PLIN5 interaction inhibitors. shares compounds with ABHD5-PLIN5 inh. biochemical ABHD5-PLIN5 interaction, luminescence. inhibition, % at 4 µM. 2,200 tested, 67% active; in the data active means inhibition above about 23%
HNF4 counter – active in HNF4 split-luciferase counter-screen for ABHD5-PLIN5 inhibitors; shares compounds with ABHD5-PLIN5 inh; HNF4 dimerization, luminescence, biochemical; inhibition, % at 4 µM; 2,200 tested, 77% active; AID 651674;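 active means mean inhibition across replicate wells exceeding the computed hit threshold, cut at about 13% in these data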;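 further: light from luciferase halves that rejoin when HNF4 fusion proteins dimerize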
Numbers stand for hits; – = inactive; ? = inconclusive; · = not tested or not shown; ! = repeats disagree.

SMILES	Myeloid diff MLP	sPLA2-III inh	DAGLB inh	Rtt109 HAT inh	ABHD5-PLIN5 inh	H9c2 protect	ABHD5-PLIN5 conf	HNF4 counter
CC1(C)CC(n2[nH]c(=O)c3c2NC(=O)CSC3c2ccc(F)cc2)CCO1 (stereo not given)	–	–	–	–	–	–	·	·
CCOc1ccc(N2C(=O)NC(=O)/C(=C\c3ccccc3[N+](=O)[O-])C2=O)cc1	–	–	–	–	28	–	87	85
S=C1CN=C(c2ccccc2Cl)c2cc(Cl)ccc2N1	–	–	–	–	–	–	·	·
CCN1C(=O)NC(=O)/C(=C\c2cn(CC(=O)N3CCCCC3)c3ccccc23)C1=O	–	–	–	–	26	–	–	20
CN(C(=O)c1ccc(Cl)nc1)C1(c2ccccc2Cl)CCCCC1=O (stereo not given)	–	–	–	–	–	–	·	·
C=CCn1c(O)c(C(C)=NCc2ccc3c(c2)OCO3)c(=O)[nH]c1=O	–	–	–	–	–	–	·	·
C=CCNC(=S)/N=C/c1c(O)[nH]c(=O)[nH]c1=O	–	–	–	–	28	–	–	–
COc1ccc(-n2c(O)c(/C=C3\C=Nc4ccc(Br)cc43)c(=O)[nH]c2=O)cc1	–	–	–	–	36	–	36	29
N=C1c2ccccc2CN1c1ccc(F)c([N+](=O)[O-])c1	–	–	–	–	–	–	·	·
CC(=O)OC1N=C(c2ccccc2)c2cc(C)ccc2NC1=O (stereo not given)	–	–	–	–	–	–	·	·
COCCNC(=O)c1c(N)n(Cc2ccco2)c2nc3ccccc3nc12	–	–	–	–	–	–	·	·
CCOC(=O)[C@]12Cc3cc4ccccc4cc3[C@H]1N(Cc1ccccc1)C(=O)c1cc(OC)ccc12	–	–	·	·	23	·	–	16
Cn1c(O)c(C=Nc2cccc(C(F)(F)F)c2)c(=O)n(C)c1=O	–	–	–	–	24	–	–	14
C=C1C(=O)O[C@@H]2C[C@@H](C)[C@H]3C=CC(=O)[C@]3(O)C[C@@H]12	·	–	–	–	33	–	47	24
Cc1cc(Cl)ccc1OCCCC(=O)NCc1cccs1	–	–	–	–	–	–	·	·
Cc1cc(N2CCNC[C@@H]2C)ccc1N1CCN[C@H](C)C1	·	–	·	·	·	·	·	·
CCC(=O)N1N=C2C3CCN(CC3)C2C1c1ccc(C)cc1 (stereo not given)	–	–	–	–	–	–	·	·
Cc1c(C)c2ccc(OCC(=O)N3CCC(C(=O)O)(c4ccccc4)CC3)c(C)c2oc1=O	–	–	–	–	–	–	·	·
O=C1NC(=O)N(c2ccccc2F)C(=O)/C1=C/c1cn(CC(=O)N2CCOCC2)c2ccccc12	·	–	·	·	·	·	·	·
COC(=O)C1=C(c2cc3ccccc3o2)C[C@@H]2CC[C@H]1N2C(=O)NCc1ccco1	–	–	–	–	23	–	–	–
CN1CCC(c2c[nH]c3ccc(O)cc23)CC1	–	–	–	–	–	–	·	·
CCOC(=O)[C@]12Cc3cc(Cl)ccc3[C@H]1N(CC(=O)OC)C(=O)c1ccccc12	–	·	·	·	38	·	32	34
C=CCn1c(O)c(C(C)=Nc2cccc(C(=O)O)c2)c(=O)[nH]c1=O	–	–	–	–	–	–	·	·
CN1CCN(S(=O)(=O)c2cnc(Cl)c(Br)c2)CC1	–	–	–	–	–	–	·	·
CNS(=O)(=O)c1ccc(-c2ccc(C=C3C(=O)NC(=O)NC3=O)o2)cc1	–	–	–	–	25	–	94	99
SMILES	Myeloid diff MLP	sPLA2-III inh	DAGLB inh	Rtt109 HAT inh	ABHD5-PLIN5 inh	H9c2 protect	ABHD5-PLIN5 conf	HNF4 counter
COc1ccc(CN2Cc3cnnn3-c3ccccc3C2C#N)cc1 (stereo not given)	?	–	–	–	58	–	91	89
Cn1c(=O)oc(=O)c2ccccc21	–	–	–	–	–	–	·	·
C1CCC2CCCCC2C1 (stereo not given)	–	–	–	–	–	–	·	·
Cc1ccc(N2C(=O)NC(=O)/C(=C\c3cn(CC(=O)O)c4ccccc34)C2=O)cc1	·	–	–	–	27	–	25	19
C=C1C(=O)OC2CC3(C)OC3C3OC3C3=CC(OC3=O)C12 (stereo not given)	–	–	·	·	100	–	101	111
COc1ccc(N2C(=O)NC(=O)/C(=C\c3ccccc3[N+](=O)[O-])C2=O)cc1	–	–	–	–	23	–	81	85
Cc1ccc(N2C(=O)NC(=O)/C(=C\c3cnc(-c4ccccc4)nc3)C2=O)cc1	–	–	–	–	30	–	86	92
O=C(CF)N(O)c1ccc(C=Cc2ccccc2)cc1	·	–	–	–	37	–	46	–
O=C(O)Cn1cc(/C=C2\C(=O)NC(=O)N(c3ccc(Br)cc3)C2=O)c2ccccc21	–	–	–	·	–	–	·	·
O=C1/C(=C/c2ccc([N+](=O)[O-])cc2)N2CCC1CC2	–	–	–	–	–	–	·	·
C=CCn1cc(C=C2C(=O)N(C)C(=O)N(C)C2=O)c2ccccc21	–	–	–	–	23	–	–	–
CSc1ncc(/C=C2/C(=O)NC(=O)N(c3ccc(Cl)cc3)C2=O)cn1	·	–	–	64	42	–	78	91
CCNC(=S)N(C)CCc1cc2c(c(OC)c1C=C1C(=O)N(C)C(=O)N(C)C1=O)OCO2	–	–	·	–	29	–	–	18
O=c1[nH]c(=O)n(Cc2ccccc2)c(O)c1/C=C1\C=Nc2ccccc21	–	–	–	–	–	–	·	·
CN1[C@@H]2CC[C@H]1CC(OC1c3ccccc3CCc3ccccc31)C2 (stereo not given in full)	–	–	–	–	32	–	77	35
CCC(CC)N1CCN(Cc2nc3ccccc3c(=O)n2-c2ccc(F)cc2)CC1	–	–	–	–	–	–	·	·
CCOC(=O)c1cc2c(cn1)[C@H](CCO)NC2	–	–	–	–	–	–	·	·
CCCCCN1C(=O)c2cc(OC)ccc2[C@@]2(C(=O)OCC)Cc3cc(Cl)ccc3[C@@H]12	?	–	·	·	39	·	27	30
Cn1c(O)c(C=Nc2ccc(Br)cc2)c(=O)n(C)c1=O	–	–	–	–	–	–	·	·
Nc1ccc(Sc2ccc(N)cc2)cc1	–	–	–	–	–	–	·	·
COc1ccc(-c2ccc3c(c2)CN(c2cccc(Cl)c2)Cc2cnnn2-3)cc1	–	–	·	·	–	–	·	·
CCOc1ccc(N2C(=O)NC(=O)/C(=C/c3cnc(SC)nc3)C2=O)cc1	–	–	–	–	28	–	71	87
